Data on 67 compounds can be found in PubChem BioAssay AID652136 (The Scripps Research Institute Molecular Screening Center, 2013).

The campaign covered roughly 2,400 compounds. About 1,900 (79%) were called active.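 Rule for the calls: active = inhibition above the mean of all tested compounds plus 3 SD (cut at about 3% in these data); inactive = the rest.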 So high a share suggests a set chosen from earlier hits. The list is a sample of the results.

One may read the inhibition as the drop in the measured response relative to a control, in per cent.

The experiment is described as follows: StAR reporter signal changes without DAX1, counter-screen for DAX1 inhibitor project, cell-based, luminescence, AF-2 mutant SF-1, transactivation (AID 652136).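 Note: 0% = DAX-1 transfected cells with DMSO and 100% = cells without DAX-1 with DMSO.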 The following applies: HEK293 StAR-luciferase, SF-1 AF2 mutant, at 6.8 µM, stronger effect = higher value. In general terms: Counterscreens check selectivity or assay interference.
With `COc1ccccc1Cc1c(-c2ccc(F)cc2)nc2ccc(C)cn12`, the inhibition is 3.36% (active).

In the case of `CC1CCN(C(=O)COC(=O)c2cc(=O)[nH]c3ccccc23)CC1`, the inhibition is 5.98% (active).

As for `O=C(Nc1ccc(Cl)c(Cl)c1)c1ccccc1NC(=O)C1CC=CCC1C(=O)O` (configuration not stated), the inhibition was 4.5% (active).

With `O=C(Nc1ccccc1)c1ccc2c(c1)OCCCO2`, the inhibition is 7.83% (active).

With `CCOc1ccc(-c2nnc(-c3ccco3)o2)cc1`, the inhibition was 3.8% (active).

In the case of `CC(=O)Nc1cccc(-c2csc(Nc3cccc(C)n3)n2)c1`, the inhibition is 8.58% (active).

For the compound `COc1ccc(-c2cn3ccc(C)cc3n2)cc1`, the inhibition was 3.87% (active).

For the compound `O=C(N/N=C\C1CC=CCC1)c1ccc(Br)o1` (configuration not stated), the inhibition was 0.2% (inactive).

As for `Cc1cc(C)c(C)c(S(=O)(=O)N2CCN(C(=O)c3ccc4c(=O)n5c(nc4c3)CCC5)CC2)c1C`, the inhibition was -0.34% (inactive).

Consider `CCCc1cc(C(=O)Nc2ccc(Cl)cn2)cs1`, for which the inhibition was 6.47% (active).

Turning to `CCN(CC(=O)Nc1c(F)cccc1F)C(=O)c1cnc(C)cn1`, the inhibition was 0.25% (inactive).

As to `O=C(Nc1ncccc1O)c1ccc(S(=O)(=O)N2CCCCCC2)cc1`, the inhibition is 2.43% (inactive).

In the case of `CCc1ccc(NC(=O)N2CCc3ccccc3C2)cc1`, the inhibition is 2.82% (inactive).

`COc1cccc(/C=C/C(=O)Nc2ccc3c(c2)OCCO3)c1`: the inhibition was 3.61% (active).

`CC(C)c1ccc(C=NNc2ccc([N+](=O)[O-])cn2)cc1`: the inhibition was 7.98% (active).

For the compound `Cc1nc2cc(NC(=O)Nc3cccc(F)c3)ccc2n1C`, the inhibition was 8.9% (active).

Regarding `CC1CCN(CCCNC(=O)CN2C(=O)CSc3ccc(S(=O)(=O)N4CCCCC4)cc32)CC1`, the inhibition is 1.65% (inactive).

Turning to `CCOc1cccc(/C=C/c2ccc3ccccc3n2)c1OC(C)=O`, the inhibition was 2.8% (inactive).

As for `O=C(c1cc(-c2ccccc2O)on1)N1CCCC1`, the inhibition was 7.17% (active).

In the case of `Nc1c(C(=O)Nc2ccc3c(c2)OCCO3)nnn1Cc1ccccc1`, the inhibition was 7.14% (active).

`NC(=O)CSc1nnc(NC(=O)c2ccc3ccccc3c2)s1`: the inhibition was 7.69% (active).

On to `CC(C)(C)c1csc(NC2=NS(=O)(=O)c3ccccc32)n1`, for which the inhibition was 7.77% (active).

For `COc1ccc(CCNC(=O)COC(=O)Cc2ccccc2F)cc1`, the inhibition is -0.5% (inactive).

Consider `O=C(NCCc1c[nH]c2ccccc12)c1cc2ccccc2oc1=O`, for which the inhibition is 7.29% (active).

For the compound `C(=N\Nc1ccc2ccccc2n1)/c1ccc2c(c1)OCO2`, the inhibition is 2.84% (inactive).

`O=c1oc(/C=C/c2ccccc2)nc2ccccc12`: the inhibition is 7.24% (active).

Regarding `CCOc1ccc(S(=O)(=O)Nc2cccc(C(=O)NCC3(N4CCCCC4)CCCCC3)c2)cc1`, the inhibition was 5.11% (active).

In the case of `O=C(c1cc(-c2cccs2)on1)N1CCCCC1`, the inhibition was 4.85% (active).

As for `COc1ccc2nc(SCc3ccccc3)nc(C)c2c1`, the inhibition was 8.35% (active).

In the case of `CC(C)c1ccc(Nc2nnc(SCC(=O)c3nnc(-c4ccccc4)o3)s2)cc1`, the inhibition was 5.91% (active).

Consider `CCN(c1ccccc1)S(=O)(=O)c1ccc(OCC(=O)N2CCCC2)cc1`, for which the inhibition is 1.13% (inactive).

Take `COc1ccc2nc(-c3ccccn3)ccc2c1`: the inhibition was 5.03% (active).

As for `CCc1ccc(NC2Nc3cc(C)nn3S2)cc1` (configuration not stated), the inhibition was 5.97% (active).

Turning to `CN1OC[C@@H]2CN[C@H](c3ccc(-c4ccccc4)cc3)C[C@@H]21`, the inhibition was 5.72% (active).

For `O=[N+]([O-])c1ccc2oc(-c3cccc(O)c3)nc2c1`, the inhibition was 8.65% (active).

Consider `COc1ccc(CCOC2OC(CO)C(OC(=O)/C=C/c3ccc(O)c(OC)c3)C(O[C@H]3O[C@@H](C)[C@H](O)[C@@H](O)[C@H]3O)C2O)cc1O` (some centres not stated), for which the inhibition was 1.22% (inactive).

In the case of `Clc1ccc(Nc2nc(-c3cccs3)cs2)nc1`, the inhibition is 7.52% (active).

As to `O=C(Nc1ccc(NC(=O)c2cccs2)cn1)c1ccco1`, the inhibition was 6.87% (active).

In the case of `CC[C@]1(O)C[C@@H]2CN(CCc3c([nH]c4ccccc34)[C@@](C(=O)OC)(c3cc4c(cc3OC)N(C)[C@H]3[C@@](O)(C(=O)OC)[C@H](OC(C)=O)[C@]5(CC)C=CCN6CC[C@]43[C@@H]65)C2)C1`, the inhibition is -6.49% (inactive).

In the case of `COc1ccccc1CCC(=O)OCC(=O)N1CCN(S(=O)(=O)c2ccc(C)cc2C)CC1`, the inhibition was 1.55% (inactive).

`CCOC(=O)c1c(S(=O)(=O)Nc2ccc(CN3CCC(C)CC3)cc2)c(C)n(C)c1C`: the inhibition is 1.43% (inactive).

With `CSCCC(NC(=O)c1ccco1)C(=O)Nc1cc(C)ccn1` (configuration not stated), the inhibition was 7.83% (active).

With `COc1ccc(-c2csc(Nc3ccccn3)n2)cc1`, the inhibition was 5.68% (active).

Turning to `CCCc1cc(C(=O)Nc2ccc(C(=O)OC)cc2)cs1`, the inhibition was 3.67% (active).

As to `Nc1ccc(C(=O)Nc2ccccc2N)cc1`, the inhibition was 42.6% (active).

With `O=C(Nc1ncccc1O)c1ccc(S(=O)(=O)N2CCCC2)cc1`, the inhibition was 5.53% (active).

Regarding `Cc1ccc(C(=O)NNC(=O)c2ccc3c(c2)OCCO3)cc1`, the inhibition is 2.35% (inactive).

For `O=C(c1cnn2ccccc12)N1CCc2ccccc21`, the inhibition is 6.23% (active).

As for `O=C(NCCOc1ccccc1)c1ccccc1F`, the inhibition was 6.6% (active).

Turning to `CC(C)c1ccc(Nc2ncccc2C#N)cc1`, the inhibition is 5.42% (active).

Consider `O=C(CCc1ccccc1)Nc1ncc([N+](=O)[O-])s1`, for which the inhibition was 1.92% (inactive).

On to `CN1CCN(c2ccc(NC(=O)c3ccc4c(c3)OCCO4)cc2Cl)CC1`, for which the inhibition is 4.72% (active).

Consider `Cc1ccc(S(=O)Cc2ccc(C(=O)N3CCN(C4CCCCC4)CC3)o2)cc1` (configuration not stated), for which the inhibition is 2.33% (inactive).

Turning to `Cc1nn(-c2ccc([N+](=O)[O-])cc2)c(N)c1-c1ccccc1`, the inhibition is 6.97% (active).

Consider `Cc1ccc(-c2nc3ccccc3[nH]2)cc1N`, for which the inhibition was 8.86% (active).

In the case of `CCCNC(=O)C1CC(=O)N(c2ccc(OCc3ccccc3)cc2)C1` (configuration not stated), the inhibition is 4.36% (active).

As to `O=C(O)c1cccc(N=NN2CCCCCC2)c1`, the inhibition is 8.65% (active).

With `O=C(Nc1ccccc1)Nc1nc2ccccc2s1`, the inhibition is 10.3% (active).

Take `O=C(NC(=S)NC1CCCCC1)c1ccc(Cl)cc1`: the inhibition is 4.24% (active).

`O=c1c2c(nc3cc(-c4cccc(Cl)c4)[nH]n13)CCCC2`: the inhibition was 5.64% (active).

For `O=C(O)c1ccc(N/N=C/c2cn(-c3ccccc3)nc2-c2cccs2)cc1`, the inhibition is 6.77% (active).

Turning to `CCSc1nnc(NC(=O)c2ccc(C)cc2)s1`, the inhibition was 6.21% (active).

As for `COc1ccc(Nc2ncc(F)c(N3CCOCC3)n2)cc1`, the inhibition is 7.01% (active).

Take `Cc1ccc(-n2cc3ccc([N+](=O)[O-])cc3n2)cc1`: the inhibition was 6.18% (active).

Regarding `S=C(c1ccc(-c2ccccc2)o1)N1CCCCC1`, the inhibition is 5.47% (active).

`CC[C@]1(O)CC2CN(CCc3c([nH]c4ccccc34)[C@@](C(=O)OC)(c3cc4c(cc3OC)N(C=O)[C@H]3[C@@](O)(C(=O)OC)[C@H](OC(C)=O)[C@]5(CC)C=CCN6CC[C@]43[C@@H]65)C2)C1` (some centres not stated): the inhibition is -7.3% (inactive).

As for `COc1ccccc1-c1cc(C(=O)N2CCCCC2)no1`, the inhibition was 7.48% (active).
